Experimental data: PubChem BioAssay AID1159580 (chemical genetic matrix, 2015)
“And” between values parts separate entries of the source, which are not always exact repeats. Equal entries are not always repeated. About 2,000 (36%) of roughly 5,500 compounds were called active. Another 18% or so got no clear call; they are omitted. Cut-off read from the data, not from the text of the source: active = normalized growth mostly below about 0.91 (no sharp cut-off); inconclusive = no clear call, values can overlap the other calls; inactive = mostly above about 0.92. The list shows a part of the results.

Assay: chemical genetic growth profiling, strain panel (AID 1159580);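 note: tested at 20 µM; growth read once vehicle control cultures reached saturation at 30 °C; 1 = growth at the plate median or of vehicle wells; lower values mean less growth of the strain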
Details: S. cerevisiae deletion strains, growth OD

Measured: normalized growth

CC(=O)Oc1ccccc1C(=O)Oc1ccccc1C(=O)O
inactive: locus YAL013W, strain DEP1, active compounds read low 0.989 | locus YAL021C, strain ccr4, active compounds read low 1.01 | locus YAL026C, strain drs2, active compounds read low 1.01 | locus YAL030W, strain snc1, active compounds read low 1 | locus YBL061C, strain skt5, active compounds read low 1 | locus YBR009C, strain hhf1, active compounds read low 1.01 | locus YBR021W, strain FUR4, active compounds read low 0.981 | locus YBR023C, strain chs3, active compounds read low 0.998 | locus YBR171W, strain sec66, active compounds read low 1 | locus YBR229C, strain ROT2, active compounds read low 0.992 | locus YBR231C, strain swc5, active compounds read low 0.995 | locus YBR279W, strain paf1, active compounds read low 1 | locus YCL011C, strain gbp2, active compounds read low 1.02 | locus YCL016C, strain dcc1, active compounds read low 1 | locus YCL029C, strain bik1, active compounds read low 0.98 | locus YCL069W, strain vba3, active compounds read low 1 | locus YCR088W, strain abp1, active compounds read low 1 | locus YDL005C, strain med2, active compounds read low 0.995 | locus YDL035C, strain GPR1, active compounds read low 1 | locus YDL040C, strain nat1, active compounds read low 1 | locus YDL074C, strain BRE1, active compounds read low 1.01 | locus YDL101C, strain DUN1, active compounds read low 0.997 | locus YDL134C, strain PPH21, active compounds read low 1.02 | locus YDL185W, strain tfp1, active compounds read low 0.987 | locus YDL192W, strain arf1, active compounds read low 0.993 | locus YDR001C, strain nth1, active compounds read low 1.01 | locus YDR069C, strain doa4, active compounds read low 0.996 | locus YDR101C, strain arx1, active compounds read low 0.994 | locus YDR137W, strain rgp1, active compounds read low 1 | locus YDR150W, strain NUM1, active compounds read low 0.996 | locus YDR159W, strain sac3, active compounds read low 0.962 | locus YDR162C, strain NBP2, active compounds read low 1.02 | locus YDR195W, strain ref2 0.962 | locus YDR297W, strain sur2, active compounds read low 1.01 | locus YDR318W, strain mcm21, active compounds read low 0.986 | locus YDR334W, strain swr1, active compounds read low 1 | locus YDR335W, strain msn5, active compounds read low 1 | locus YDR388W, active compounds read low 0.986 | locus YDR392W, strain spt3, active compounds read low 0.954 | locus YDR502C, strain sam2, active compounds read low 0.985 | locus YEL003W, strain gim4, active compounds read low 1.01 | locus YEL037C, strain rad23, active compounds read low 1 | locus YEL061C, strain CIN8 (second series), active compounds read low 1.01 | locus YEL061C, strain CIN8, active compounds read low 0.999 | locus YER015W, strain faa2, active compounds read low 0.997 | locus YER016W, strain bim1, active compounds read low 1 | locus YER110C, active compounds read low 0.98 | locus YER111C, strain swi4, active compounds read low 0.994 | locus YER155C, strain BEM2 (second series), active compounds read low 1.02 | locus YER155C, strain BEM2, active compounds read low 0.986 | locus YER167W, strain BCK2, active compounds read low 0.991 | locus YFR010W, strain ubp6, active compounds read low 1.02 | locus YGL078C, strain dbp3, active compounds read low 0.977 | locus YGL086W, strain mad1, active compounds read low 0.984 | locus YGL167C, strain pmr1, active compounds read low 0.996 | locus YGL173C, strain kem1, active compounds read low 1.02 | locus YGL227W, strain vid30, active compounds read low 0.998 | locus YGL240W, strain doc1, active compounds read low 0.978 | locus YGL248W, strain PDE1, active compounds read low 0.992 | locus YGL253W, strain hxk2, active compounds read low 0.996 | locus YGR078C, strain PAC10, active compounds read low 1.01 | locus YGR135W, strain pre9, active compounds read low 0.999 | locus YGR229C, strain SMI1, active compounds read low 1.01 | locus YGR252W, strain gcn5, active compounds read low 0.966 | locus YHR013C, strain ard1, active compounds read low 1.01 | locus YHR027C, strain rpn1, active compounds read low 0.985 | locus YHR030C, strain SLT2, active compounds read low 0.991 and 0.986 | locus YHR079C, strain IRE1 (second series), active compounds read low 0.983 | locus YHR079C, strain IRE1, active compounds read low 0.995 | locus YHR094C, strain hxt1, active compounds read low 0.98 | locus YHR129C, strain ARP1, active compounds read low 1 | locus YHR142W, strain chs7, active compounds read low 1.01 | locus YHR200W, strain rpn10, active compounds read low 0.97 | locus YIL066C, strain RNR3, active compounds read low 0.982 | locus YIL073C, strain SPO22, active compounds read low 0.975 | locus YIL125W, strain kgd1, active compounds read low 0.977 | locus YIR030C, strain dcg1, active compounds read low 0.983 | locus YJL092W, strain hpr5, active compounds read low 1.01 | locus YJL095W, strain BCK1 (second series), active compounds read low 0.997 | locus YJL095W, strain BCK1, active compounds read low 1.01 and 1 | locus YJL115W, strain asf1, active compounds read low 1.01 | locus YJL129C, strain trk1, active compounds read low 1.01 | locus YJL134W, strain LCB3, active compounds read low 0.992 | locus YJL154C, strain vps35, active compounds read low 1 | locus YJL164C, strain tpk1, active compounds read low 0.996 | locus YJL166W, strain qcr8, active compounds read low 1.01 | locus YJL168C, strain set2, active compounds read low 0.981 | locus YJL187C, strain SWE1 (second series), active compounds read low 0.993 | locus YJL187C, strain SWE1, active compounds read low 1.01 | locus YJR043C, strain POL32, active compounds read low 0.995 | locus YJR066W, strain TOR1, active compounds read low 0.905
